Data from PubChem BioAssay AID1347416 (National Center for Advancing Translational Sciences (NCATS), 2020).
Hit rate of the full screen: of about 4,100 compounds, about 1,600 (39%) were called active. About 25% were inconclusive and are not listed. The list shows a part of the results. Values without a mark were called inactive. The call rests on the fitted dose curve; in most records, active means well fitted inhibition curve with a large enough effect; inconclusive means small, poorly fitted or top-dose-only effect; inactive means no such curve, though single readings can be large or run the other way.
On the % scale 0 is the no-effect control and ±100 the full control effect; potency means the concentration at half of the fitted maximal effect.

Test: qHTS Validation assay for Inhibitors of Plasmodium falciparum Dd2 growth in vitro; further: nearly all actives have a fitted effect of over 70% in size
Settings: P. falciparum Dd2 in RBCs, SYBR Green growth, 72 h; series mostly up to 28.7 µM; activity change, negative = inhibition: at the top concentration
Outline: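 P. falciparum Dd2-infected red blood cells (2.5% hematocrit, 0.3% parasitemia) grown 72 h at 37 °C under 5% O2 with compounds in a titration, 29 uM to 0.5 nM final. Growth read as SYBR Green-1 fluorescence after ~16 h lysis; artesunate 300 nM as positive control.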
In the case of `Cc1cc(N2CCC(C)CC2)nc(-n2nc(C)cc2C)n1`, the Potency is reported as 2.99 µM (active).
With `CC(=O)N(C)C1=C(N2CCOCC2)C(=O)c2ccccc2C1=O` the Potency was 0.842 µM (active).
In the case of `COc1ccc(OC)c(S(=O)(=O)Nc2ccc(O)c3ccccc23)c1`, the Potency is reported as 8.41 µM (active).
For `Cc1nn(CCCC(=O)Nc2ccccc2C(F)(F)F)c(=O)c2nn(-c3ccccc3)c(C)c12`, the “activity change, negative = inhibition” value was -20.3%.
With `CCCc1ccc(C(=O)NC(=O)c2ccccc2O)cc1` the Potency was 1.06 µM (active).
In the case of `COc1ncc(-c2cc(C(=O)NCc3c(C)cc(C)[nH]c3=O)c3c(c2)N(C(C)C)CCO3)cn1`, the Potency is reported as 9.44 µM (active).
With `O=C(NCc1ccc(F)cc1)c1c2c(nc3ccccc13)C(=O)N(C1CCCCC1)C2` the “activity change, negative = inhibition” value was 0%.
In the case of `CCCC(=O)N1CCn2c(nnc2[C@@H]2C[C@@H](O)CN2Cc2ccccc2)C1`, the “activity change, negative = inhibition” value is reported as 17.5%.
For `CC1=C[C@@H](CN2CCN(c3ncccn3)CC2)[C@H](C(C)C)C[C@H]1Cc1nnc(COc2ccc(F)cc2)o1`, the Potency was 0.75 µM (active).
With `Cc1noc(C)c1-c1cc2c(cc(C)n2C)c(NCCN(C)C)n1` the “activity change, negative = inhibition” value was -28.9% [at 43.1 µM].
With `CCOc1cccc(CN2C[C@@H]3C(=O)N(CCN4CCc5ccccc5C4)C(=O)[C@@H]3C2)c1` the “activity change, negative = inhibition” value was -2.17%.
In the case of `Cc1nnc(-c2cc(Nc3cccc(N(C)C)c3)ccn2)n1Cc1ccccc1`, the “activity change, negative = inhibition” value is reported as -11% [at 43.1 µM].
For `Cc1cc(Br)ccc1NC(=O)c1ccc(NS(=O)(=O)c2c(C)noc2C)cc1`, the “activity change, negative = inhibition” value was 25%.
In the case of `Cc1ccccc1-c1nccn2c(C3CN(Cc4ccccc4O)C3)ncc12`, the Potency is reported as 5.44 µM (active).
With `Cc1ccccc1NC(=O)c1cc(C(=O)c2cc(Cl)ccc2O)cn(-c2ccccc2C)c1=O` the Potency was 0.376 µM (active).
In the case of `CC(C)Sc1nc2sc3c(c2c(=O)n1Cc1ccccc1)CCCC3`, the “activity change, negative = inhibition” value is reported as -20%.
With `COc1ccc(-c2nc3ccccc3s2)cc1NC(=O)c1cc2ccccc2o1` the “activity change, negative = inhibition” value was -22%.
For `COc1ccc(C(=O)N2CCC[C@H]2c2nc(-c3ccccc3Cl)no2)cc1OC`, the “activity change, negative = inhibition” value was 4.37%.
In the case of `c1ccc(Oc2ccc(Nc3cnc4ccc(N5CCOCC5)nn34)cc2)cc1`, the Potency is reported as 7.69 µM (active).
For `Cc1ccc(NC(=O)c2ccc(NCCCN3CCC(C)CC3)c([N+](=O)[O-])c2)cc1F`, the Potency was 6.68 µM (active).
With `O=c1c2ccccc2c(C=Nc2cccc(S(=O)(=O)NC3=NCCCCC3)c2)c(O)n1Cc1ccccc1` the Potency was 13.3 µM (active).
With `CCn1c2c(c(=N)c3c1CCC3)CCCC2` the Potency was 13.3 µM (active).
With `CN(C)c1ccc(CN2CCC3(CC2)COc2ccccc2C(=O)N3)cc1` the Potency was 2.66 µM (active).
With `CCC(=O)C1=C(c2cccc([N+](=O)[O-])c2)N(C(=O)CC)n2c(nnc2-c2ccccc2)S1` the Potency was 5.31 µM (active).
In the case of `O=[S+]1([O-])NCC2(CCN(CC3CC3)CC2)Nc2ccccc21`, the “activity change, negative = inhibition” value is reported as 23.9% [at 43.1 µM].
For `O=c1cc(N2CCOCC2)oc2c(N3CCN(c4ccccn4)CC3)nccc12`, the “activity change, negative = inhibition” value was -7.02% [at 43.1 µM].
For `COc1ccc(NC(=O)c2nnn(Cc3ccccc3C)c2N)c(OC)c1`, the “activity change, negative = inhibition” value was 11.2%.
For `COc1ccc(-n2cc(CNC3CCN(C)CC3)c(-c3cccc(F)c3)n2)cc1`, the Potency was 10.6 µM (active).
In the case of `COc1cc(NC(=O)c2nnn(Cc3ccc(F)cc3)c2N)cc(OC)c1`, the “activity change, negative = inhibition” value is reported as -13.8%.
With `CC(Oc1ccccc1)C(=O)NC1CCN(c2cc(C(F)(F)F)ncn2)CC1` (stereo not drawn) the “activity change, negative = inhibition” value was -10.9%.
In the case of `O=C(NC1CCCN(c2cc(-c3ccc(Cl)cc3)[nH]n2)C1)c1ccc(Br)o1` (stereo not drawn), the “activity change, negative = inhibition” value is reported as -27.2%.
For `CCCCN(C(=O)c1cccc(S(=O)(=O)N(C)c2ccc(C)cc2)c1)c1c(N)n(CCCC)c(=O)[nH]c1=O`, the Potency was 5.31 µM (active).
For `CCOC(=O)C1=C(C)N=c2s/c(=C/c3ccc(OCC(=O)O)cc3)c(=O)n2C1c1cc(OC)c(OC)c(OC)c1` (stereo not drawn), the Potency was 1.88 µM (active).
With `CCOC(=O)c1ccc(Nc2nc3nonc3nc2Nc2cccc(C)c2C)cc1` the Potency was 8.41 µM (active).
With `O=C(NCc1ccccc1)N1CCC(c2nc(C3CCOCC3)no2)CC1` the “activity change, negative = inhibition” value was 13%.
With `CC(=O)N1Cc2ccccc2CC2(CCN(CC3CCOCC3)C2)C1` (stereo not drawn) the “activity change, negative = inhibition” value was 12.6%.
For `COc1ccc(Nc2c(-c3cc(Br)ccc3O)nc3ncccn23)cc1OC`, the Potency was 4.73 µM (active).
For `CCCOc1ccc(Oc2nc(-c3ccncc3)nc3ccccc23)cc1`, the Potency was 4.22 µM (active).
With `CCCOc1cccc(C2c3c(oc4cc(C)c(C)cc4c3=O)C(=O)N2CCCN2CCOCC2)c1` (stereo not drawn) the Potency was 13.3 µM (active).
In the case of `CN1CCc2c(sc3c2C(=O)NC(c2ccc(C(C)(C)C)cc2)N3)C1` (stereo not drawn), the “activity change, negative = inhibition” value is reported as 26.9%.
For `COc1ccc(-n2nc(C(=O)NCC(=O)N3CCN(c4ccccc4OC)CC3)c3ccccc3c2=O)c(OC)c1`, the Potency was 2.11 µM (active).
With `CCCCCCc1cc2cc(-c3nnc(-c4ccc(C)cc4)o3)c(=O)oc2cc1O` the “activity change, negative = inhibition” value was 75.9%.
With `CCN(CC)CCC(c1ccc(OC)cc1)c1c(O)cc(OC)cc1OC` (stereo not drawn) the Potency was 6.68 µM (active).
With `CCOc1ccc(NC2=C(OC)C(=O)c3ccccc3C2=O)cc1` the Potency was 0.376 µM (active).
For `O=c1[nH]c(C2CCN(S(=O)(=O)/C=C/c3ccccc3)CC2)nc2c1nnn2Cc1ccc(F)cc1`, the Potency was 13.3 µM (active).
For `CCOc1cccc(C2c3[nH]c4ccccc4c3CCN2C(=O)CSCc2ccc(F)cc2)c1` (stereo not drawn), the Potency was 15 µM (active).
With `Oc1ccc(-c2ccc(-c3nc(CCc4ccccc4)no3)cn2)cc1` the “activity change, negative = inhibition” value was 0%.
For `COc1ccc(NC(=O)c2cc3c(N4CCSCC4)nc(C)cn3n2)cc1OC`, the “activity change, negative = inhibition” value was -5.63%.
